The values that follow come from the supplement of paper PMC8728848.

The entries come from a sample that favours the strongest signals as a whole.

Common to all, as to test: glycan array binding signal (z-score within array); higher = stronger binding
Common to all, as to settings: glycan notation: IUPAC condensed, linker removed

The target in test [1] is Fuc(a1-2)Gal(b1-3)GalNAc(b1-3)Gal(a1-4)Gal(b1-4)Glc. In outline: (§1)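 Columns mapping to the same glycan were averaged after glycan names were converted to IUPAC-condensed notation. The data come from 3228 arrays in the Consortium for Functional Glycomics database, limited to those with an available protein sequence. Binding is reported as a within-array Z-score averaged across arrays of one protein sequence and across linkers.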

Test [2] addresses Fuc(a1-2)[GalNAc(a1-4)]Gal(b1-4)GlcNAc. In outline:
as §1

Test [3] has as its target Fuc(a1-3)[Gal(b1-4)]GlcNAc(b1-4)Gal(b1-4)[Fuc(a1-3)]GlcNAc. In outline:
as §1

In test [4] the target is Fuc(a1-3)[Gal3S(b1-4)]GlcNAc. In outline: as §1
A further test addresses Gal(b1-3)GlcNAc. In outline:
as §1

Test [5] addresses Gal(b1-4)GlcNAc(b1-3)Gal(b1-4)GlcNAc(b1-3)Gal(b1-4)GlcNAc. In outline: as §1
In a further test the target is Gal3S(b1-4)Glc6S. In outline:
as §1

Another test concerns the target Gal3S6S(b1-4)GlcNAc6S. In outline: as §1
The target of a further test is Gal6S(b1-4)Glc. In outline:
as §1

The target of the next test is Gal6S(b1-4)Glc6S. In outline:
as §1

In a further test the target is GalNAc(a1-3)GalNAc. In outline: as §1
The target of a further test is Glc(a1-6)Glc(a1-6)Glc. In outline:
as §1

In test [6] the target is GlcNAc(b1-4)GlcNAc(b1-4)GlcNAc(b1-4)GlcNAc(b1-4)GlcNAc. In outline: as §1
In the next test the target is Kdn(a2-3)Gal(b1-4)GlcNAc. In outline:
as §1

The target in test [7] is Neu5Ac(a2-3)Gal(b1-4)GlcNAc(b1-2)Man(a1-3)[GlcNAc(b1-2)Man(b1-4)GlcNAc(b1-2)Man(a1-6)]Man(b1-4)GlcNAc(b1-4)GlcNAc. In outline:
as §1

Test [8] addresses Neu5Ac(a2-6)Gal(b1-4)GlcNAc(b1-3)Gal(b1-4)[Fuc(a1-3)]GlcNAc(b1-3)Gal(b1-4)[Fuc(a1-3)]GlcNAc. In outline:
as §1

Test [9] deals with Neu5Ac(a2-8)Neu5Ac(a2-3)[GalNAc(b1-4)]Gal(b1-4)Glc. In outline: as §1

B1: CBM32-1 (Clostridium perfringens) (protein)
chain: MGSSHHHHHHSSGLVPRGSHMASGVEITEGVTVTAKGNTEGNTADLAIDGDLSTYWESSNDYKWIEVDLGGIYELSKIEIFNKDEAVYKYNIYASEDGENFNKIAYKNNDNVSDSNGNVHTIDNVRAGKIRIDVVQNSNSDRVNIAEINVFG
As to B1, the “glycan array binding signal (z-score)” value in test [1] was -0.205; in [2], 0.059; in test [3], 0.331; in [4], -0.283; with Gal(b1-3)GlcNAc, -0.333; in test [5] it was 0.889. In addition, the “glycan array binding signal (z-score)” value is 3.21 with Gal3S(b1-4)Glc6S; 5.08 with Gal3S6S(b1-4)GlcNAc6S; 0.513 with Gal6S(b1-4)Glc; 4.39 in the test with Gal6S(b1-4)Glc6S; -0.173 in the test with GalNAc(a1-3)GalNAc; -0.279 in the test with Glc(a1-6)Glc(a1-6)Glc. Further, the “glycan array binding signal (z-score)” value was 5.14 in test [6]; -0.439 in the test with Kdn(a2-3)Gal(b1-4)GlcNAc; 3.77 in [7]; 0.193 in test [8]; -0.358 in test [9].
